Measured values published in PubChem BioAssay.
Active and inactive are the calls of the source.

What was measured:
[1] = tested on: PRMT1 (protein arginine N-methyltransferase 1); assay: small molecules binding arginine methyltransferase PRMT1 – biochemical, small-molecule microarray, 635 nm fluorescence, primary screen (AID 1088); conditions: higher = more signal;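 note: binding of Prmt1 protein to compounds spotted on small-molecule microarray slides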
[2] = growth effects on S. cerevisiae YJM789 – YJM789 clinical isolate, OD600, 24 h, basal, primary screen (AID 1089); conditions: higher = more signal, called active from +8 up or from −8 down;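 note: growth of clinical yeast isolate S. cerevisiae YJM 789 seeded 1000 cells per well; test concentration not given here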
[3] = S. pombe growth modifiers, basal conditions – strain 972, OD600, 24 h, no modulator, primary screen (AID 1090);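 note: basal condition with compound alone and no growth modifier present; test concentration not given here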; conditions: S. pombe 972 growth, higher = more signal, called active from +8 up or from −8 down
[4] = budding yeast growth modifiers under rapamycin – strain BY4716, OD600, 96 h, primary screen (AID 1091); note: test concentration not given here; conditions: S. cerevisiae BY4716 + rapamycin, higher = more signal, called active from +8 up or from −8 down
[5] = target: Torsin-1A-interacting protein 2 (Homo sapiens) (UniProt Q8NFQ8); assay: small molecules binding lysate-expressed LULL1 – cell lysate, human LULL1 lysate, 635/667 nm fluorescence, primary screen (AID 1092); conditions: small-molecule microarray, hLULL1 lysate binding, 635 nm fluorescence; higher = more signal;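 note: probe is lysate of COS7 cells overexpressing human LULL1; score merges per-feature 667 nm fluorescence with signal-to-noise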
Torsin-1A-interacting protein 2 (Homo sapiens), sequence (Q8NFQ8 whole entry, looked up): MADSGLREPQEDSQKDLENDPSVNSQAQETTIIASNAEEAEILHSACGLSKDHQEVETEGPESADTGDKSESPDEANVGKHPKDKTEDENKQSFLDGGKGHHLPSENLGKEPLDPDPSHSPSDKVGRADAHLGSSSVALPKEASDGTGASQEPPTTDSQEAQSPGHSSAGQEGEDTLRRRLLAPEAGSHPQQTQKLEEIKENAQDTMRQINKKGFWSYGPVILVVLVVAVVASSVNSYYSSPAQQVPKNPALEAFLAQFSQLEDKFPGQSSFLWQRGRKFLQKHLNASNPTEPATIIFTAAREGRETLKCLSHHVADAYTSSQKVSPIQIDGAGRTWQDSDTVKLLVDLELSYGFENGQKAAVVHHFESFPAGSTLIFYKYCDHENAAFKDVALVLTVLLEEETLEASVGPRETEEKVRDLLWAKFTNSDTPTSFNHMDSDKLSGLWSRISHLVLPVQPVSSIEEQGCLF

[6] = optical density change of DRC41 E. coli – strain DRC41, OD650, 24 h, E. coli filamentation project, primary screen (AID 1093);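 note: MC1000 strain lacking acrAB efflux and sulA so SOS filamentation is blocked; test concentration not given here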; conditions: E. coli DRC41 growth, higher = more signal, called active from +8 up or from −8 down
[7] = probe aLefty2 binding to arrayed compounds – biochemical, biotinylated probe, 635/667 nm fluorescence, primary screen (AID 1094); conditions: small-molecule microarray, higher = more signal;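 note: score merges spot fluorescence near 667 nm with spot signal-to-noise ratio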
[8] = tested on: Noggin (protein binding on small-molecule microarray); assay: small molecules binding Noggin protein – biochemical, 635/667 nm fluorescence, primary screen (AID 1095); conditions: 635 nm fluorescence, higher = more signal;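 note: score merges 667 nm feature fluorescence with signal to noise over triplicate slides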
[9] = target: Neurogenic locus notch homolog protein 3 (Homo sapiens) (UniProt Q9UM47); assay: small molecules binding NOTCH3 protein – biochemical, 635/667 nm fluorescence, primary screen (AID 1096); conditions: small-molecule microarray, 635 nm fluorescence, higher = more signal
Neurogenic locus notch homolog protein 3 (Homo sapiens), sequence (Q9UM47 whole entry, looked up): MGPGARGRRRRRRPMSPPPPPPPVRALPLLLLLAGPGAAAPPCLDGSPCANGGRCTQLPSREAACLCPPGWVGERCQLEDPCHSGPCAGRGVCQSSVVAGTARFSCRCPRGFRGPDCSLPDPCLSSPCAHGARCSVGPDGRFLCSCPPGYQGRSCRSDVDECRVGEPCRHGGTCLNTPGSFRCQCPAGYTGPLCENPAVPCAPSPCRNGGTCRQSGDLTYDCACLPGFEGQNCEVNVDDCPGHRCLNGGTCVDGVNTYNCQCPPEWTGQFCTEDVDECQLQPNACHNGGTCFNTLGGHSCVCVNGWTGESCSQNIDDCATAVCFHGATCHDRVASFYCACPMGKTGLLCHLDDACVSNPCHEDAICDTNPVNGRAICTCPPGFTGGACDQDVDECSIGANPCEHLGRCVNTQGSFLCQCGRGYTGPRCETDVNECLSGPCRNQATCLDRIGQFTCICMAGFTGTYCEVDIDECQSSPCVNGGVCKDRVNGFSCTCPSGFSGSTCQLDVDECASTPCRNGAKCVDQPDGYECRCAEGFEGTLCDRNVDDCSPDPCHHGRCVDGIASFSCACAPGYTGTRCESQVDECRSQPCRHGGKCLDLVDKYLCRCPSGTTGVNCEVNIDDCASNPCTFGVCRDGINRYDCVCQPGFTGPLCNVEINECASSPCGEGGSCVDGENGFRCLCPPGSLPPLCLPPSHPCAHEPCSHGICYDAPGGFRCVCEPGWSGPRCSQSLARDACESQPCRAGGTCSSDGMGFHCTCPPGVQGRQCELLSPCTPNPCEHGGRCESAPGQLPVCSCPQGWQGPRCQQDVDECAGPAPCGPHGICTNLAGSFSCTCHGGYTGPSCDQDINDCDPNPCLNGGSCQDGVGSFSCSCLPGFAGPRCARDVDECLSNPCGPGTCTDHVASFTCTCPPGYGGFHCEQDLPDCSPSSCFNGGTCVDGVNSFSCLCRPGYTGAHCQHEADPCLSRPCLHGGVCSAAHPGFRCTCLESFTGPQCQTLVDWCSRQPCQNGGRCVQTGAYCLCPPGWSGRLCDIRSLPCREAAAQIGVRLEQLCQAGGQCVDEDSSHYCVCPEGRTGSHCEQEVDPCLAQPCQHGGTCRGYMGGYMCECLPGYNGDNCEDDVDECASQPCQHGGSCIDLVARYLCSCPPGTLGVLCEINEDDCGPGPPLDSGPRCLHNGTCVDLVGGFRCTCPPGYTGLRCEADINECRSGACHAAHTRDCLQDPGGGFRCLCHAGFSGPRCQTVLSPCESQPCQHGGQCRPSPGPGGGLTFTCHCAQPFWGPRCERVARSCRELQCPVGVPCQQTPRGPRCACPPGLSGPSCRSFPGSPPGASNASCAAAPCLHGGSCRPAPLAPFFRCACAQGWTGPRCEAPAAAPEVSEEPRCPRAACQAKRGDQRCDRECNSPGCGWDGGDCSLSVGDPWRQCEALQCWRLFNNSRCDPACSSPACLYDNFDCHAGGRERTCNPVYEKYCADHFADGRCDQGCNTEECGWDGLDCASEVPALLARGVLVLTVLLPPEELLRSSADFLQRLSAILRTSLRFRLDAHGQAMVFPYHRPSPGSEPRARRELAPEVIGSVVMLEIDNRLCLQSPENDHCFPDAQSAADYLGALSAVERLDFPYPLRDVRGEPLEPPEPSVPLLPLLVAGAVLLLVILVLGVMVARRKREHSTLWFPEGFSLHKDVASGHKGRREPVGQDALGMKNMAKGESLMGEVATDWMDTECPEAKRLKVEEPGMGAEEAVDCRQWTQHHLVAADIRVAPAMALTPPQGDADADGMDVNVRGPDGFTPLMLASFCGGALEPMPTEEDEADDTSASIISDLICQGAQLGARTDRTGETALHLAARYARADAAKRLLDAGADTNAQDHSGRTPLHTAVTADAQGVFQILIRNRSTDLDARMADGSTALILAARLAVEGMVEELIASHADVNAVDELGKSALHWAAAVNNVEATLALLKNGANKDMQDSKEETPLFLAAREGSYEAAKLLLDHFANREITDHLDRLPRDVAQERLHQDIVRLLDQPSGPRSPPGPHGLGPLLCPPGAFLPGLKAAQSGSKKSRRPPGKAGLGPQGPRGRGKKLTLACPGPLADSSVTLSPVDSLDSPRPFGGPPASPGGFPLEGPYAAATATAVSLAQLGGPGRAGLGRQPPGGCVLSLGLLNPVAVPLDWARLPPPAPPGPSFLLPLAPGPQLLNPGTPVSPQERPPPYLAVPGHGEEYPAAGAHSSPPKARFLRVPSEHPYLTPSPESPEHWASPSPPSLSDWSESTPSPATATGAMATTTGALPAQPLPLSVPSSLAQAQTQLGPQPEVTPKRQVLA

[10] = probe aEGFR binding to arrayed compounds – biochemical, biotinylated probe, 635/667 nm fluorescence, primary screen (AID 1097); conditions: small-molecule microarray, higher = more signal;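 note: probe is a biotinylated anti-EGFR antibody binding compounds printed on slides; score combines fluorescence near 667 nm and signal to noise of each spot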

Which composite z-score [1] does the source give for CN(C)CCCCNC(=O)[C@H]1C[C@H]2C(=O)N[C@@H](CCCC[N+](C)(C)C)C(=O)N2[C@H]1c1ccc(O)cc1 here?
Its composite z-score is 0.366.

And the z-score [2]?
Its z-score is -0.838 (inactive).

And the z-score [3]?
The z-score was 0.0639 (inactive).

What about the z-score [4] of the same compound?
The z-score was -0.682 (inactive).

What about the composite z-score [5] of the same compound?
The composite z-score was -0.2.

And the z-score [6]?
Its z-score is 0.744 (inactive).

And the composite z-score [7]?
Its composite z-score is -0.0011.

And the composite z-score [8]?
The composite z-score was -0.0923.

What about the composite z-score [9] of the same compound?
The composite z-score was -0.529.

What about the composite z-score [10] of the same compound?
The composite z-score was -0.194.

Which results are given for CC(C)[C@H]1NC(=O)[C@@]23C(=O)N[C@@H](Cc4ccccc4)C2[C@H](C)[C@@]2(C)O[C@H]2C3/C=C/C/C=C\CNC(=O)[C@H](Cc2ccccc2)NC1=O (stereo not given in full)?
composite z-score [1]: 1.53; z-score [2]: -0.155 (inactive); z-score [3]: -0.228 (inactive); z-score [4]: 0.246 (inactive); composite z-score [5]: 2.68; z-score [6]: 0.317 (inactive); composite z-score [7]: -0.052; composite z-score [8]: 0.877; composite z-score [9]: 1.08; composite z-score [10]: 0.0354

With CC(CO)N1C(=O)[C@@H]2[C@H]3C(=O)OCC=C[C@H]3OC23C=CCN(c2ccc(Cl)cc2)C(=O)[C@@H]13 (stereo not given in full) as the compound, how does the composite z-score [1] read?
Its composite z-score is -0.421.

What about the z-score [2] of the same compound?
The z-score was -0.686 (inactive).

What about the z-score [3] of the same compound?
Its z-score is -0.244 (inactive).

And the z-score [4]?
The z-score was -0.404 (inactive).

And the composite z-score [5]?
The composite z-score was -0.391.

And the z-score [6]?
Its z-score is 0.612 (inactive).

And the composite z-score [7]?
The composite z-score was 0.

And the composite z-score [8]?
Its composite z-score is -2.26.

And the composite z-score [9]?
The composite z-score was -1.05.

What about the composite z-score [10] of the same compound?
The composite z-score was -0.297.

What does the source list for C=C(C)C1CCC(C(O)C2C=CC3C(=O)N(C)C(=O)C3N2Nc2cc(OC)c(OC)c(OC)c2)CC1 (stereo not given)?
composite z-score [1]: 1.51; z-score [2]: 0.367 (inactive); z-score [3]: 0.458 (inactive); z-score [4]: 0.0769 (inactive); composite z-score [5]: 3.28; z-score [6]: -1.37 (inactive); composite z-score [7]: 0.0361; composite z-score [8]: 0.205; composite z-score [9]: 1.02; composite z-score [10]: 0.0763

What does the source list for COc1ccc([Si](C)(C)[C@@H]2[C@@H](CCn3cc([C@H](O)c4ccccc4)nn3)O[C@]3(C(=O)N(Cc4cccc(N5C(=O)c6cccc7cccc5c67)c4)c4ccccc43)[C@H]2C)cc1?
composite z-score [1]: 0.645; z-score [2]: 0.738 (inactive); z-score [3]: 1.21 (inactive); z-score [4]: 2.54 (inactive); composite z-score [5]: 0.98; z-score [6]: -0.143 (inactive); composite z-score [7]: -0.139; composite z-score [8]: -0.319; composite z-score [9]: -0.048; composite z-score [10]: -0.182
